This note sets out measurements from PubChem BioAssay (NCI).

Each structure is given as a SMILES string. Several values for one entry are separate records, joined by “and”; a condition that tells them apart may be missing. Equal entries are not always repeated. About 83,000 compounds went through this panel and 20% of them were active in at least one assay; those are over-represented in the sample as a whole.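 Growth was measured after 48 h exposure to one concentration of compound in 96-well plates. Values under 10 count as active.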 A number with no mark means an inactive call. Activity calls are given as the source filed them.

The assay relates to MDA-MB-468 breast. The assay can be described thus: NCI-60 one-dose screen, 48 h (100 = growth as untreated, 0 = no growth, -100 = all killed). The conditions noted are these: 10 µM unless noted.
With `COc1ccc(-c2nnc(-c3ccc4c(c3)nc(-c3ccccc3)n4C3CCCCC3)o2)cc1`, the growth is 83.8%.
In the case of `COc1ccc(S(=O)(=O)NCCCNc2nccc(-c3c(-c4cccc([N+](=O)[O-])c4)nc4sccn34)n2)cc1`, the growth is 16.2%.
As for `CC(=O)c1c(C)c2cnc(Nc3ccc(N4CCNCC4)cn3)nc2n(C2CCCC2)c1=O`, the growth is 26.9%.
To `CCCc1[nH]c(-c2cc(N)ccc2Cl)c2c1C(=O)CCCC2` belongs 93.7%; to `Cn1cccc1/C=C1/SC(=S)N(CCc2ccc(O)cc2)C1=O`, 10.3%; to `CC1CCC(C(C)(C)[N+](C)(C)C)CC1` (stereo not given), 120%.
Turning to `O=S(=O)(NCCCNc1cc(-c2c(-c3cccc(O)c3)nc3sccn23)ccn1)c1cccc2ccccc12`, the growth is 38.3%.
With `NC(=S)NN=C1CCC(C2CCCCC2)CC1` (stereo not given), the growth is 50.9% and 46.9%.
`COc1c(C)c(C)c(OC)c2c1[nH]c(=O)c1c3cccnc3cn21`: the growth is 114%.
To `N#Cc1ccc(OC(=O)Nc2c(Cl)cc(Cl)cc2Cl)cc1` belongs 97%; to `CO[C@H]1CC(c2ccc[nH]2)=N[C@]12O[C@@H](C)C[C@@H]1CCCCCCCc3ccc([nH]3)[C@H]12`, 1.37% (active); to `COc1cc(C2CC(C3C(=O)N(C)C(=O)N(C)C3=O)=NN2C=O)cc(OC)c1OC` (stereo not given), 103%.
Regarding `COc1cc(C2CC(c3ccc(Nc4nc(NCCO)nc(Nc5ccc(Cl)cc5)n4)cc3)=Nc3c(N)nc(N)nc3N2)cc(OC)c1OC` (stereo not given), the growth is 58.6%.
For `O=C1C=C[C@]2(C[C@@H](c3cccc(C(F)(F)F)c3)O[C@@H](c3cccc(C(F)(F)F)c3)O2)O1`, the growth is -48.8% (active).
For `O=C(Nc1ccc(N2CCOCC2)cc1)Nc1ccc2c(ccn2C(=O)c2cccc(F)c2)c1`, the growth is 27.5%.
Take `NS(=O)(=O)c1ccc(Nc2nc(N/N=C/C=C/c3ccccc3)nc(Nc3ccccc3)n2)cc1`: the growth was 15.6%.
`CS(=O)(=O)Nc1cccc(C(=O)NCc2ccc(N3CCOCC3)cc2)c1`: the growth is 93%.
With `Cc1ccc(Nc2nccc(N(C)c3ccc4c(C)n(C)nc4c3)n2)cc1S(N)(=O)=O`, the growth was 34.1%.
With `COCc1cc2c(cc1Br)OCO2`, the growth was 110%.
As to `Cc1ccc(Cl)cc1Nc1nc(C(F)(F)F)ccc1C(=O)N/N=C/c1c(Cl)cccc1Cl`, the growth is -13.1% (active).
Consider `COc1ccc(-c2ccc3cnc4sc(-c5ccc(OC)cc5)nc4c3n2)cc1`, for which the growth was 96.5%.
As for `COc1ccc2oc(=O)cc(CN3C(=O)S/C(=C\c4ccc(Cl)cc4)C3=O)c2c1`, the growth was 101%.
With `COc1ccc2c(N)ncc(C#Cc3cc(C(=O)Nc4ccc(CN5CCN(C)CC5)c(C(F)(F)F)c4)cnc3C)c2c1` the figure was 46.7%.
Take `Cc1cc(-c2nc3ccccc3s2)ccc1NC(=O)COc1ccc(Cl)cc1`: the growth was -39% (active).
In the case of `O=C1CCc2c(sc3[nH]c(=S)n(-c4ccc(OC(F)(F)F)cc4)c(=O)c23)C1`, the growth was -4.6% (active).
For the molecule `COc1ccc(C2=NN(C=O)C(c3ccc(OS(=O)(=O)c4ccc(C)cc4)c(OC)c3)C2)cc1` (stereo not given), the growth is 18.1%.
To `O=C(CCl)Nc1ccccc1SCc1cc(Cl)cc2c1OCOC2` belongs 51.6%.
In the case of `COc1cc(NCCCN(CC(C)C)C2CCCC2)c2ncccc2c1`, the growth was 15.7%.
As for `CNC(=O)c1cc(Oc2ccc(NC(=O)Nc3ccc(Cl)c(OC4CCCCC4)c3)c(F)c2)ccn1`, the growth was 15.5%.
With `CN(C)c1ccc(S(=O)(=O)O)cc1`, the growth was 106%.
With `CC/C(=C(/c1ccc(Cl)cc1)c1ccc(OCCN2CCCCCC2)cc1)c1ccccc1` the figure was 78.3%; with `Cc1ccc(OC(=O)c2ccccc2)cc1`, 107%.
As to `CCOC(=O)c1c2c(c(C)n1Cc1ccccc1)-c1nc(N)ncc1CC2`, the growth is 100%.
As to `FC1(F)CCN(Cc2c[nH]c3cc(Cl)ccc23)C[C@H]1CCc1ccccc1`, the growth was 9.33% (active).
With `O=C(c1ccccc1)N(C(=O)c1ccccc1)N1CCCC1` the figure was 108%.
As to `O=C(CCCCCCN1CC(=O)N2[C@H](c3cc(Br)cs3)c3[nH]c4ccccc4c3C[C@H]2C1=O)NO`, the growth is 44.7%.
`O=C(/C=C/c1ccccc1)c1ccc(-n2cc(CN3CCN(c4cc5c(cc4F)c(=O)c(C(=O)O)cn5C4CC4)CC3)nn2)cc1`: the growth is 66%.
Consider `O=C(Nc1cccc(-n2cc(-c3ccncc3)c(-c3ccc(O)c(Cl)c3)n2)c1)c1cc(C(F)(F)F)cc(C(F)(F)F)c1`, for which the growth was 61.6%.
With `CCCSc1nc(N)nc2nc[nH]c12` the figure was 113%; with `Cc1[nH]ccc2cc3nc4ccccc4c3cc12`, 10.7%.
